An excerpt weighted towards active compounds, which were near 32% of everything screened.
CYP2C19 act: increases human CYP2C19 enzyme activity | 96,000 tested, under 10 active | P33261 | recombinant CYP2C19, luciferin-H EGE luminescence; hits give high values; 0 = fully inhibited enzyme, 1 = untreated enzyme | activation factor at 5 µM;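 active = activation factor of at least 2 at 5 µM in the primary screen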;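 also: 0 = wells with 2.5 mM tranylcypromine and 1 = vehicle-only wells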
PostGolgi yeast: growth inhibition of a yeast mutant, post-Golgi transport screen | 98,000 tested, 0.9% active | AID 739 | post-Golgi transport phenotypic cell assay | inhibition, % at 10 µM;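 also: yeast cells grown in 1536-well plates; yeast grown about 18 h at 30C before absorbance read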
CYP2C9 activ: CYP2C9 (human) activation. P11712. recombinant CYP2C9, luciferin-H conversion, luminescence; hits give high values; factor 1 = untreated enzyme, 0 = blocked. activation factor at 5 µM. 96,000 tested, 1.4% active;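 active = activation factor of 2 or more for CYP2C9 at a 5 µM dose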;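 also: 0 = sulfaphenazole-blocked wells and 1 = vehicle-only wells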
Target sequence (P11712 whole entry, looked up): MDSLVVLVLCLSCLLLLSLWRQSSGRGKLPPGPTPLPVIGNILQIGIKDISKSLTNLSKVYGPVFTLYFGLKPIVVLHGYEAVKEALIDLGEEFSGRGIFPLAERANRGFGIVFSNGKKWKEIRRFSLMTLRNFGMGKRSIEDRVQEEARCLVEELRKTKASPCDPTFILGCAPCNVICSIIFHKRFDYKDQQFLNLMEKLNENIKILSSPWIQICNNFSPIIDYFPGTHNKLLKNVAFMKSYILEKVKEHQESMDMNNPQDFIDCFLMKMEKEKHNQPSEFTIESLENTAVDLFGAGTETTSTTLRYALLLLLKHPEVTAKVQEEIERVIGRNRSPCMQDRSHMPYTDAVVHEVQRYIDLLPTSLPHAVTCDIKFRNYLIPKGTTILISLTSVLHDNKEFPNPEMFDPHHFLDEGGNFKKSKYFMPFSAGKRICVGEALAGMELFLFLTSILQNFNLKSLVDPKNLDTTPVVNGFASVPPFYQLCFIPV
CYP2C19 inhib: inhibitors of human CYP2C19; P33261; inhibition, % at 5 µM; CYP2C19 Supersomes, luciferin-H EGE luminescence, 30 min; 96,000 tested, 21% active;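 active = CYP2C19 inhibition above a set limit at 5 µM in the primary screen, cut at about 50% in these data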;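 also: plate controls were negative control wells for no effect and 2.5 mM tranylcypromine positive control for full effect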
PostGolgi ctrl: inhibits growth of the yeast control strain. 98,000 tested, 5% active. inhibition, % at 10 µM. efflux-deficient yeast background strain, growth absorbance A615, 16 h
CYP2C9 inh: human CYP2C9 inhibition | CYP2C9 Supersomes, luciferin-H conversion, luminescence | inhibition, % at 5 µM | AID 777 | 96,000 tested, 20% active | P11712;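 active = blocking of liver enzyme CYP2C9 beyond about 50% at 5 µM, limit read from the data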
Starred values were filed as active, the others as inactive; x = no result shown. Rule as the data show it, unless noted: active = inhibition above about 30%; inactive = the rest.

SMILES | CYP2C19 act | PostGolgi yeast | CYP2C9 activ | CYP2C19 inhib | PostGolgi ctrl | CYP2C9 inh
Cc1ccc(NC(=O)C2CCN(S(=O)(=O)c3cccc4nonc34)CC2)nc1 | 0.8 | -8 | 1.3 | 18 | -2 | -29
CCOC(=O)c1ccc(NCc2nc3ccccc3[nH]2)cc1 | 0.9 | -4 | 0.3 | 15 | -5 | 65*
CCCCn1nc(C(=O)N[C@@H](CCSC)c2nc3ccccc3[nH]2)c2ccccc2c1=O | 0.4 | 2 | 0.1 | 62* | 7 | 90*
CCOC(=O)CC(=O)CSc1nc(C)nc2c1oc1ccccc12 | 0.7 | -1 | 0.6 | 32 | 2 | 41
N#CC1=C(N)N(c2ccc(Br)cc2)C2=C(C(=O)CCC2)C1c1cccnc1 (configuration not stated) | 0.8 | 4 | 0.5 | 21 | 19 | 52*
COc1cc(CC(=O)NCc2ccco2)cc(OC)c1OC | 0.8 | -6 | 1.1 | 21 | 2 | -6
CCCOC(=O)c1ccc(OCC(O)CN2C(=O)NC(C)(C)C2=O)cc1 (configuration not stated) | 0.9 | 21 | 1 | 13 | 5 | 1
CCCc1[nH]nc2c1C(c1ccncc1)C(C#N)=C(N)O2 (configuration not stated) | 0.6 | -2 | 0.6 | 35 | -3 | 44
CCC(C)C1C(C#N)=C(N)Oc2n[nH]c(-c3ccccc3)c21 (configuration not stated) | 0.5 | 1 | 0.8 | 53* | -3 | 16
COc1cccc(-n2ccnc2SCC(=O)Nc2ccccc2)c1 | 0.2 | -4 | 0.5 | 80* | 18 | 47
O=C(Cc1ccccc1)NCc1ccc2c(c1)OCO2 | 0.1 | -3 | 0.5 | 95* | 0 | 54*
Cc1cc(C)c2c(CC(=O)N(CCC#N)Cc3cccnc3)coc2c1 | 0.5 | 3 | 1.3 | 51* | -7 | -25
Fc1ccc2[nH]c3c(NCCN4CCOCC4)ncnc3c2c1 | 1.1 | 1 | 0.7 | -7 | 4 | 30
O=C(CCCN1C(=O)c2ccccc2C1=O)N1CCN(c2ccccn2)CC1 | 0.9 | -6 | 0.6 | 7 | -3 | 37
CSc1nnc(-c2sc(-c3ccccc3)nc2C)n1C | 0.6 | -2 | 0.3 | 42 | -2 | 72*
Cc1cc(=O)n(C)c(=O)n1CC(=O)N1CCCCCC1 | 1.1 | -5 | 1.1 | -15 | 7 | -8
CCCOc1ccc2oc(=O)c3c(c2c1)CCCN3C(=O)CN1CCN(C(=O)c2ccco2)CC1 | x | -4 | x | x | 14 | x
Cc1ccc(-c2c(C)sc(=NC(=O)c3ccco3)n2C)cc1 | 0.8 | 0 | 0.2 | 21 | 13 | 77*
O=C(CCCn1c(=O)[nH]c2cc(Cl)ccc2c1=O)NCCCN1CCCC1=O | 1.1 | 1 | 0.9 | -12 | 1 | 12
COc1ccc(CNC(=O)C(c2ccncc2)N(C(=O)Cc2cccs2)c2ccc(C)cc2)cc1 (configuration not stated) | 0.3 | 23 | 0.3 | 67* | 19 | 69*
COc1ccc(S(=O)(=O)N(C)CC(=O)Nc2ccc3c(c2)OCO3)cc1OC | 0.8 | 5 | 0.9 | 25 | -1 | 15
COC(=O)c1ccc(CSc2nnc(NC(=O)c3cc4c(s3)CCCC4)s2)cc1 | 0.9 | -1 | 0.8 | 7 | -9 | 19
CN(C)CCCN1C(=O)C(=O)/C(=C(/O)c2ccncc2)C1c1cccc(Br)c1 (configuration not stated) | 0.9 | 2 | 1 | 11 | 1 | 2
C=CCN1C(=O)C(Cc2ccc(Br)cc2)S/C1=N\N=C\c1ccco1 (configuration not stated) | 1.1 | -6 | 1 | -11 | 10 | -4
O=C(CCc1ccccc1O)N/N=C/c1ccc(Sc2cccc3cccnc23)o1 | 0.5 | -4 | 0 | 49 | 11 | 99*
Cn1c(SCc2ccc3c(c2)OCO3)nnc1-c1ccccc1 | 0 | -2 | 0.5 | 98* | 11 | 50
C/C(=N\NS(=O)(=O)c1ccc(Cl)c([N+](=O)[O-])c1)c1cc2ccccc2o1 | 0 | -7 | 0 | 97* | 18 | 100*
O=C1/C(=C\c2cccnc2)CCc2ccccc21 | 0.3 | 3 | 0.7 | 75* | 13 | 28
CCCc1ccc(/C=C2\C(=O)c3ccccc3C(O)=C2C(=O)OCC)cc1 | 0.2 | -7 | 0.1 | 78* | 18 | 92*

Assay outcomes (PubChem BioAssay)
